Experimental data published in PubChem BioAssay (EPA / NIEHS).
The source made the active and inactive calls. The calls were made as follows: active = hit-call score of the fitted dose curve at least 0.9, where 1 is the maximum; inconclusive = response in the unintended direction; inactive = score below 0.9.

Target: Androgen Receptor/SRC-1 Co-activator, AR (gene 367) (UniProt P10275)
Assay: OT_AR_ARSRC1_0960: Odyssey Thera (OT) 16-hour HEK293T Protein-Complementation Assay for Androgen Receptor/SRC-1 Co-activator (AID 2283353);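 also: actives raise the signal above DMSO so potency reflects increased AR and SRC-1 complex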
Experimental: OT_AR_ARSRC1_0960 is a cell-based, single-readout assay that uses HEK293T, a human kidney cell line, with measurements taken at 16 hours after chemical dosing in a 384-well plate.OT_AR_ARSRC1_0960 is one of one assay component(s) measured or calculated from the OT_AR_ARSRC1_0960 assay. It is designed to make measurements of protein fragment complementation, a form of binding reporter, as detected with fluorescence intensity signals by Protein-fragment Complementation technology.Data from the assay component OT_AR_ARSRC1_0960 was analyzed into 1 assay endpoint. This assay endpoint, OT_AR_ARSRC1_0960, was analyzed in the positive analysis fitting direction relative to DMSO as the negative control and baseline of activity. Using a type of binding reporter, measures of receptor for gain-of-signal activity can be used to understand the binding at the pathway-level as they relate to the gene AR. Furthermore, this assay endpoint can be referred to as a primary readout, because the performed assay has only produced 1 assay endpoint. To generalize the intended target to other relatable targets, this assay endpoint is annotated to the nuclear receptor intended target family, where the subfamily is steroidal.
Protein-fragment complementation assay, or PCA, is a method for the identification and quantification of protein-protein interactions. In the PCA, the proteins of interest ("bait" and "prey") are each covalently linked to fragments of a third protein (e.g. DHFR, which acts as a "reporter"). Interaction between the bait and the prey proteins brings the fragments of the reporter protein in close proximity to allow them to form a functional reporter protein whose activity can be measured. The OT AR / SRC-1 assay assessed androgen receptor chemical interactions using a rapidly maturing, intensely fluorescent mutant of YFP known as Venus, rationally dissected into two separate fragments. […] Fusion constructs were transfected into HEK293T cells with a (Gly4Ser)2 linker between the AR/SRC-1 and YFP fragment genes to facilitate complementation when interacting proteins bring fragments into close proximity. The construct is stably expressed in HEK293T cells. […] Images were acquired on an Evotec Opera at 2 wavelengths (488 and 635nm), and the ratio of fluorescence in the nucleus relative to fluorescence in the cytoplasm (N/C Ratio) in the 488nm channel was calculated for a minimum of 400 cells per image. Both agonists and antagonists of the AR receptor induce nuclear translocation to varying degrees. […] The OT AR/SRC-1 assay was also run for 16 hours (see description for OT_AR_ARSRC1_0960).

Chain of Androgen Receptor/SRC-1 Co-activator, AR (gene 367) (P10275 whole entry, looked up): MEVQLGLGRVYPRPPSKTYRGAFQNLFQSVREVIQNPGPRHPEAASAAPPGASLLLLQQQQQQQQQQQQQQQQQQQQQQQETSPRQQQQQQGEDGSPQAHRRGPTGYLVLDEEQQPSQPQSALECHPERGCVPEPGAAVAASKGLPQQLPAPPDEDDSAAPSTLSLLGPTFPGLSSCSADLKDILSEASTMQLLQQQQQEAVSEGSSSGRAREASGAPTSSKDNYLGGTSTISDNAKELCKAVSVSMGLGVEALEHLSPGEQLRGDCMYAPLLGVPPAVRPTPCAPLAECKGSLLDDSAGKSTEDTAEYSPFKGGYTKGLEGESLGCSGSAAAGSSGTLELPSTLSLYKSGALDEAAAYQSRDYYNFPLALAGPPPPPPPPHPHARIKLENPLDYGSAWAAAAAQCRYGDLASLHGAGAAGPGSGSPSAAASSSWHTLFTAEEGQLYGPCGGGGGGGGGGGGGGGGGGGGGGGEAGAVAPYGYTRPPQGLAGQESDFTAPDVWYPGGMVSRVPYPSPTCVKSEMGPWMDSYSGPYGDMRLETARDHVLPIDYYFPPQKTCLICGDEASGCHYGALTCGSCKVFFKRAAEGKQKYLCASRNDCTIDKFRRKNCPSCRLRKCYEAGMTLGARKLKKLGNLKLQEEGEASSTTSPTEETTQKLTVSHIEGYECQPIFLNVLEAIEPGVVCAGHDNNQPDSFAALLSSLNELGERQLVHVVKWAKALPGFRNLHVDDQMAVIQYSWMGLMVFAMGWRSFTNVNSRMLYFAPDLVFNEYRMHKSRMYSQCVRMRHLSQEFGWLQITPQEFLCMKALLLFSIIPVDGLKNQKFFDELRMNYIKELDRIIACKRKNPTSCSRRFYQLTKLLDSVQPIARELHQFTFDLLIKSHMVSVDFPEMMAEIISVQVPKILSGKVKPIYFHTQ

Structure (SMILES) | outcome | AC50
Nc1c(Cl)cc([N+](=O)[O-])cc1Cl | inactive | –
O=c1ccc(=O)[nH][nH]1 | inactive | –
N#CSCSC#N | – | 15.5 µM (active)
C[N+]1(C)CCCCC1 | inactive | –
CCCSP(=O)(OCC)SCCC | inactive | –
C=C(C)[C@H]1Cc2c(ccc3c2O[C@@H]2COc4cc(OC)c(OC)cc4[C@@H]2C3=O)O1 | – | 0.088 µM (active)
COc1ccc(C(=CC(=O)N2CCOCC2)c2ccc(Cl)cc2)cc1OC | inactive | –
CCOC(=O)COc1cc(-c2nn(C)c(OC(F)F)c2Cl)c(F)cc1Cl | inactive | –
CCOP(=O)(NC(C)C)Oc1ccc(SC)c(C)c1 (centres undefined) | inactive | –
Cc1nn(-c2cc(NS(C)(=O)=O)c(Cl)cc2Cl)c(=O)n1C(F)F | inactive | –
COP(=O)(OC)OC(Br)C(Cl)(Cl)Br (centres undefined) | – | 32.5 µM (active)
CCC(=O)Nc1ccc(Cl)c(Cl)c1 | inactive | –
CCCOc1nn(C(=O)NS(=O)(=O)c2ccccc2C(=O)OC)c(=O)n1C | inactive | –
CC(C)=CC1C(C(=O)OCN2C(=O)C3=C(CCCC3)C2=O)C1(C)C (centres undefined) | – | 78.6 µM (active)
CCc1cccc(CC)c1N(COC)C(=O)CCl | – | 32 µM (active)
CC(COc1ccc(Oc2ccccc2)cc1)Oc1ccccn1 (centres undefined) | inactive | –
CNC(=O)ON=C(SC)C(=O)N(C)C | inactive | –
CCCCOC(=O)c1ccccc1C(=O)O | inactive | –
COP(=O)(OC)SCn1c(=O)oc2cc(Cl)cnc21 | – | 57.8 µM (active)
